Assay results: paper PMC12136788
Over roughly 24,000 sequences, “enrichment r” has its median near 0.99; the highest 2% begin near 3.7. Shown is part of a subset that was picked to be rich in the highest values.

B1: 23688267_23688387_1410_3pUTR_ENSMUSG00000048439_ENSMUST00000049887|mouse|control|control (ssRNA)
RNA: GGGAGUUCUACAGUCCGACGAUCUGAAUUUGUGGUGUUCUGCUGCUCAGCUUCCCAGACUGUAGGCAUGCAGGACAUGCCUGGCUAAGGCAUUCUUUCUGUAUUUAAACCUGACCUUUAUACAGUCAGAAGCUCGACCGGUGGCAACAGAGGAUUGAGCAUCA
B2: chr2:228221723:228221724:+_ENSG00000168958_ENST00000354503|hu_mus|FALSE|FALSE (ssRNA)
RNA: GGGAGUUCUACAGUCCGACGAUCGACCAUUUCUCUUUUAGCACGCUCUUUAUUCUCCUCUUCCAGAAGUUGGAGACGUCUAUUUAAUUUGAUUAUCUGACGUCUUAAUGAAGCUGCAUCUACCACAGUCAUGUCAUCUGAAGCCAACAGAGGAUUGAGCAUCA
B3: 60766941_60767061_3855_CDS_ENSG00000011028_ENST00000303375|human|control|control (ssRNA)
RNA: GGGAGUUCUACAGUCCGACGAUCGAAGGCCUGGGUGUAGGGGUCGGGCACGUAGGCCAGGCUGGCAUUGCGGCUCUCACACAGCAGGAGGGCAUCGUGCCAGCGCAGCGGCUUCUGAAGCAGCCGGAAGGUGCCGUUGAGGUACAACAGAGGAUUGAGCAUCA
B4: chr3:196311055:196311056:+_ENSG00000174013_ENST00000440469|hu_hu|FALSE|FALSE (ssRNA)
RNA: GGGAGUUCUACAGUCCGACGAUCGACCUUUGGAAGUCCUCUAAAAGCAACCCCCAGGAACUCAUAUCCACGUUCAAAAGCUAAAGUCUUAUCUUCCAUGUCCAAGAUGACUCGAAUUCUUUCUCCUAUCUGAUAUUUUGGUGCCAACAGAGGAUUGAGCAUCA
B5: chr1:32661602:32661603:+_ENSG00000084652_ENST00000373610|hu_hu|FALSE|FALSE (ssRNA)
RNA: GGGAGUUCUACAGUCCGACGAUCCAGCAUCCCUCUUCCUUGGAAGGUCCUCAAUACAAACACUGUCAUGUGCAAAAAAAAAAGAAAAAGAAAAAAAAAAAAAAAGAAAAAGAAAUAAAGAAAAAAACACCUUCAGAAAUAAUCCAACAGAGGAUUGAGCAUCA
B6: 112506700_112506820_3235_3pUTR_ENSMUSG00000032727_ENSMUST00000109272|mouse|control|control (ssRNA)
RNA: GGGAGUUCUACAGUCCGACGAUCAAUAAAUACCCUCCCGUCCAGUCACUAGGACCACUACCUCCUACCUACUCUUCAGCACGACCUUGAAGCGACUCACACUUAUAAACAGCAACACAACUAGGAAAAUAAAAAAAAAAAUCACAACAGAGGAUUGAGCAUCA
B7: chr2:140009677:140009678:+_ENSMUSG00000027384_ENSMUST00000044825|mus_mus|FALSE|FALSE (ssRNA)
RNA: GGGAGUUCUACAGUCCGACGAUCGCUGCUAACCACCAGGUCAAACGUGUUUUCUUGGAAGGGAAGGAAUUCUUCAUCAGCUAAAAUAUUCACAGUAGGAAUAUCUGUUUCUAAAGAAUUUUUCAAAGCAUGCUCUGCAAUGUCCAACAGAGGAUUGAGCAUCA
B8: chrX:71549762:71549763:+_ENSMUSG00000019087_ENSMUST00000019231|mus_mus|mus_mus_mus_hu_False|28_88 (ssRNA)
RNA: GGGAGUUCUACAGUCCGACGAUCAAACCCGUGUACUUCUUAUUGUUACAUCACCCCCACCAGAAAACGAUAACGACAGCCAAGCAGGACAGACAGUUAAGUAGUACUUCCACACCUCCAAACUCAGGGAGCCCUAUAACCUUACAACAGAGGAUUGAGCAUCA
B9: 32740819_32743422_11525_CDS_ENSG00000115760_ENST00000421745|human|control|control (ssRNA)
RNA: GGGAGUUCUACAGUCCGACGAUCCAGCAUCAACUGUAAAAAUAAUCUUCGUAUAAACCCUGAAAUGUUCCCAGAUGUUGGAAGGUUCCCUCUUUGAGGAGAUGUCUGAAAUAGUUCACAAAGAACCUGUGCCAUCAGCUUUUGCAACAGAGGAUUGAGCAUCA
B10: chrX:71549762:71549763:+_ENSMUSG00000019087_ENSMUST00000019231|mus_mus|mus_mus_mus_hu_False|28_98 (ssRNA)
RNA: GGGAGUUCUACAGUCCGACGAUCAAACCCGUGUACUCACUCUUAACAGCACAACAUCACCAGAAAACGAUAACGACAGCCAAGCAGGACAGACAGUUAAGUAGUACUUCCACACCUCCAAACUCAGGGAGCCCUAUAACCUUACAACAGAGGAUUGAGCAUCA
B11: chr3:41266445:41266446:+_ENSG00000168036_ENST00000349496|perfect_dup|FALSE|FALSE (ssRNA)
RNA: GGGAGUUCUACAGUCCGACGAUCCAUAGCAGCUCGUACCCUCUGAGCUCGAGUCAUUGCAUACUGUCCAUCAAUAUCAGCUACUUGUUCUUGAGUGAAGGACUGAGAAAAUCCCUGUUCCCACUCAUACAGGACUUGGGAGGUCAACAGAGGAUUGAGCAUCA
B12: chrX:140365796:140365797:-_ENSMUSG00000031285_ENSMUST00000033642|mus_mus|mus_mus_mus_hu_False|28_108 (ssRNA)
RNA: GGGAGUUCUACAGUCCGACGAUCCUUCUCAUUACUUAGUGCCUGCAAGGUUCUGGUUCGGUAGAAGCUACAGUGGGCGCUGUGAGUGGGGCUAGGCAACCCAUUCAUCCGUGACCCUCGCAUGUUCCUGGAUGUCUUAUCUCUCAACAGAGGAUUGAGCAUCA
B13: chr9:95013113:95013114:-_ENSG00000196305_ENST00000443024|hu_hu|hu_hu_hu_mus_False|68_98 (ssRNA)
RNA: GGGAGUUCUACAGUCCGACGAUCCUCAGUCAGAAAGGGUGUGUAGGGGGCCAUCAGUCUGCACAGAGAAAGCAGAACACUGAACAGUGUCUCCAGAGCCAUGACACAGUCUUCCACCCCACUCUCACCCUUUAACCUCCUCCUCAACAGAGGAUUGAGCAUCA
B14: 176631152_176631272_1200_CDS_ENSG00000165671_ENST00000439151|human|control|control (ssRNA)
RNA: GGGAGUUCUACAGUCCGACGAUCUUUCUGUUUCCCUCUUCUCCUAAGGACAGGUAGCUCUUCGAAUUGAUGUCUGCCUUCAAACAUGACGAUUGCUUUUCCAGCCACCCAGGCUCUCUCAGAAGGAUCUCCAAAAGCCUCCACCAACAGAGGAUUGAGCAUCA

Each binder was assayed against T1, UNK ZnF1-3 (human, UniProt Q9C0B0 31-174) (assay: nsRBNS (natural sequence RNA bind-n-seq); RBNS binding buffer (assumed for nsRBNS): 25 mM Tris pH 7.5, 150 mM KCl, 3 mM MgCl2, 0.01% Triton X-100, 500 ug/ml BSA, 20 U/ml SUPERase-In, 4 C; UNK is unkempt and MSI1 is Musashi-1; names of the RNAs are library labels; protein concentration not given here; high values mean tight binding).
T1 sequence: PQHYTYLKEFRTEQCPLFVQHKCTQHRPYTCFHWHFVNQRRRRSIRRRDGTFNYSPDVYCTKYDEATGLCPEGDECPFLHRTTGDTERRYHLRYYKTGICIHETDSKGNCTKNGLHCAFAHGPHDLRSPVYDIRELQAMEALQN

| Binder | binding signal [enrichment R] |
| --- | --- |
| B1 | 0.457 |
| B2 | 0.795 |
| B3 | 0.939 |
| B4 | 1.13 |
| B5 | 4.33 |
| B6 | 4.38 |
| B7 | 1.19 |
| B8 | 1.85 |
| B9 | 1.97 |
| B10 | 1.72 |
| B11 | 0.798 |
| B12 | 0.752 |
| B13 | 0.959 |
| B14 | 0.923 |
